Experimental data taken from publication PMC8384837, “Expanding the binding specificity for RNA recognition by a PUF domain”.

Molecular target: PUM1 PUF domain R2-LWA (Homo sapiens, UniProt Q14671 828-1176, N899L;Y900W;Q903A)
Experiment: yeast three-hybrid, YBZ-1, SC-Leu-His + 0.5 mM 3-AT, 4 days
Conditions: tags: N-Gal4 AD-HA kept; label: inside an RPR1-promoter hybrid RNA with tandem MS2 sites; ssRNA
Summary of the method: (§1)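 Matching RNA elements and Pumilio-1 PUF domain libraries, randomized at the three base-contacting residues of every repeat, were co-expressed from a centromeric plasmid in strain YBZ-1 (LexA–MS2 coat fusion, HIS3 reporter). The repeat regions were PCR-amplified and Illumina-sequenced from cells grown four days on SC-Leu (input) or SC-Leu-His + 0.5 mM 3-AT (selection). The interaction score is the log change in variant frequency from input to selection. It is computed in log2, with a pseudocount of 1 for absent variants.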

Sequence | binding signal
GGCUAGAACUAGUGGAUCCCCCGGCGCCCGGCGGCUCGAGCCCGGGUAAGUGUAAAAAGUCUGCAUGCCGCCGGGCGCCAUGCCUGCAGGUCGACUCUAGAAAACAUG | 6.09 log2 enrichment (interaction score)
GGCUAGAACUAGUGGAUCCCCCGGCGCCCGGCGGCUCGAGCCCGGGUAAGUGUAAAGAGUCUGCAUGCCGCCGGGCGCCAUGCCUGCAGGUCGACUCUAGAAAACAUG | 2.94 log2 enrichment (interaction score)
GGCUAGAACUAGUGGAUCCCCCGGCGCCCGGCGGCUCGAGCCCGGGUAAGUGUAAAUAGUCUGCAUGCCGCCGGGCGCCAUGCCUGCAGGUCGACUCUAGAAAACAUG | 1.62 log2 enrichment (interaction score)

Molecular target: PUM1 PUF domain R5-RYA (Homo sapiens, UniProt Q14671 828-1176, C1007R;R1008Y;Q1011A)
Experiment: as above
Conditions: tags: N-Gal4 AD-HA kept; label: inside an RPR1-promoter hybrid RNA with tandem MS2 sites; ssRNA
Summary of the method: as §1

Sequence | binding signal
GGCUAGAACUAGUGGAUCCCCCGGCGCCCGGCGGCUCGAGCCCGGGUAAGUGUUAAUAGUCUGCAUGCCGCCGGGCGCCAUGCCUGCAGGUCGACUCUAGAAAACAUG | 4.8 log2 enrichment (interaction score)
GGCUAGAACUAGUGGAUCCCCCGGCGCCCGGCGGCUCGAGCCCGGGUAAGUGUCAAUAGUCUGCAUGCCGCCGGGCGCCAUGCCUGCAGGUCGACUCUAGAAAACAUG | 4.95 log2 enrichment (interaction score)
GGCUAGAACUAGUGGAUCCCCCGGCGCCCGGCGGCUCGAGCCCGGGUAAGUGUAAAUAGUCUGCAUGCCGCCGGGCGCCAUGCCUGCAGGUCGACUCUAGAAAACAUG | 1.12 log2 enrichment (interaction score)
